SMILES strings stand for the structures. About 560 (40%) of roughly 1,400 compounds were called active. The set was probably picked from earlier hits. Some of the results follow. A number with no mark means an inactive call.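 The calls were made as follows: active = mean inhibition over duplicate tests at 10 µM above 50%; inactive = the rest.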

The nature of the assay: ASC/caspase-1 reporter retest in S. cerevisiae at one dose, specificity check for NALP1 project (AID 488857). Conditions: S. cerevisiae ASC/Caspase-1, beta-galactosidase luminescence, 24 h; at 10 µM; hits give high values.
As for `O=S(=O)(Nc1ccc(-n2cccc2)cc1)c1ccc(Cl)cc1Cl`, the inhibition – broadly, the drop in the measured response relative to a control, in per cent – was 37.6%.

With `CC1CCN(CCOc2ccc(OCc3ccccc3)cc2)CC1`, the inhibition is 59.3% (active).

On to `COc1ccc(NC(=O)c2ccc(C)cc2)c(OC)c1`, for which the inhibition is 36.7%.

For the compound `CN(C)CCN(C(=O)/C=C/c1cccs1)c1nc2ccc(F)cc2s1`, the inhibition was 72% (active).

On to `CC[N+]1(CC)CC2=Cc3c(ccc4ccccc34)CC2C1` (configuration not stated), for which the inhibition was 35.5%.

For `Cc1cccc2sc(N(CCCN(C)C)C(=O)CCS(=O)(=O)c3ccccc3)nc12`, the inhibition is 71.3% (active).

For the compound `CCc1ccc(S(=O)(=O)/N=C2/C=C(Sc3ncn[nH]3)C(=O)c3ccccc32)cc1`, the inhibition is 96% (active).

`CCCc1[nH]n(-c2nc3ccccc3s2)c(=O)c1C=NCC(C)C`: the inhibition was 78% (active).

As to `COc1ccc(/C=C2\COc3ccccc3C2=O)cc1OC`, the inhibition was 81.6% (active).

Regarding `COc1ccc(CCn2c(C(C)C)nc3c(c(=O)c4ccccc4n3C)c2=O)cc1`, the inhibition is 28%.

For the compound `CC(C)NCCCCOc1cccc(Br)c1`, the inhibition is 45.5%.

`CN(C)CCNC=C(C(=O)Nc1ccc(Cl)cc1Cl)C(=O)Nc1ccc(Cl)cc1Cl`: the inhibition is 36%.

Consider `O=C(/C=N/O)Nc1cccnc1`, for which the inhibition was 41.3%.

Take `O=C(O)[C@@H](c1ccccc1)N1Cc2ccccc2C1=O`: the inhibition was 22.6%.

Regarding `O=[N+]([O-])c1cc(S(=O)(=O)N2CCCCCC2)ccc1F`, the inhibition is 86.2% (active).

As to `CC1CCCN(CCOCCOc2ccc(Br)cc2Cl)C1` (configuration not stated), the inhibition was 59.5% (active).

With `Cc1cc(C)cc(C(=O)OCC(=O)NCCNC(=O)COC(=O)c2cc(C)cc(C)c2)c1`, the inhibition was 23.8%.

In the case of `CS(=O)(=O)N(CC(=O)Nc1ccccc1Sc1ccccc1)C1CCCCC1`, the inhibition is 19.4%.

As to `O=C(c1ccco1)N1CCN(Cc2cn[nH]c2-c2cccc3ccccc23)CC1`, the inhibition is 26%.

Regarding `Cc1cccc(N2Cc3ccccc3C2=NC(=O)c2ccc(Cl)nc2)c1`, the inhibition was 28.3%.

Regarding `Clc1ccc(SCCCCN2CCOCC2)cc1`, the inhibition is 36.5%.

Turning to `CCCCOc1ccccc1NC(=O)c1ccco1`, the inhibition is 46.5%.

Take `Cc1ccc(N2C(=O)c3ccc(C(=O)O)cc3C2=O)cc1C`: the inhibition is 37.3%.

For the compound `Cc1cc(OCCN2CCCC2)cc(C(C)C)c1`, the inhibition is 53.9% (active).

For the compound `CSc1nnc(-c2cc3c(s2)-c2ccccc2CC3)o1`, the inhibition is 46.8%.

`O=C(Oc1ccc(/C=N/NC(=O)c2ccccc2O)cc1)c1ccccc1`: the inhibition is 34.4%.

`CCn1c(SCC(=O)Nc2oc(-c3ccccc3)c(-c3ccccc3)c2C#N)nnc1-c1cc(OC)cc(OC)c1`: the inhibition was 25.9%.

On to `O=C1c2cccc(O)c2C(=O)c2c(O)cccc21`, for which the inhibition is 59.5% (active).

In the case of `CCN(CC)CCCOc1ccc(Cl)c(Cl)c1`, the inhibition was 39.4%.

On to `CC(C)(C)c1cc2cccnc2n1Cc1cccc(Cl)c1`, for which the inhibition is 52.5% (active).

For `O=C(Nc1ccc(Cl)cc1)C1=Cc2ccccc2OC1`, the inhibition is 65.8% (active).

For the compound `CCOC(=O)C1CCCCN1Cc1ccc(F)c(Br)c1` (configuration not stated), the inhibition was 40.2%.

On to `c1ccc(-c2cccc(-c3ccccn3)n2)nc1`, for which the inhibition is 97.2% (active).

`Cn1c(=O)c([N+](=O)[O-])c(-n2cnc3ccccc32)c2ccccc21`: the inhibition was 14.3%.

In the case of `COc1ccc(CCN(C)C2CC(=O)N(c3ccccc3)C2=O)cc1OC` (configuration not stated), the inhibition was 51% (active).

As for `Cc1nc2cc(C(=O)NCc3ccc4c(c3)OCO4)ccc2n1-c1ccc(Br)cc1`, the inhibition was 58.9% (active).

Take `Cc1cc2ncn(/N=C/c3ccc([N+](=O)[O-])s3)c2cc1C`: the inhibition is 67.8% (active).

`Cc1cc(C)cc(NS(=O)(=O)c2ccc(NC(=S)NC(=O)c3ccc(Br)o3)cc2)c1`: the inhibition was 43.1%.

Consider `Cc1[nH][nH]c(=O)c1C(c1c(C)[nH][nH]c1=O)c1cn(Cc2ccc(Cl)c(Cl)c2)c2ccccc12`, for which the inhibition is 61.2% (active).

Turning to `CN(C)c1ccc(/C=N/NC(=O)c2nnn(-c3nonc3N)c2CN(C)c2ccccc2)cc1`, the inhibition was 20.1%.

For the compound `Nc1c(Cl)ncnc1N/N=C/c1ccccn1`, the inhibition was 85.2% (active).

Regarding `Cc1ccc(Cl)cc1N1CCN(S(C)(=O)=O)CC1`, the inhibition was 33.1%.

As to `CN1CCC(Oc2ccc(Sc3ccccc3)cc2)CC1`, the inhibition is 40.5%.

Turning to `Nc1ccccc1-c1nc2ccccc2[nH]1`, the inhibition is 83% (active).

On to `CCOC(=O)N/N=C/c1ccc(N(CC)CC)cc1O`, for which the inhibition was 72.5% (active).

Turning to `Cc1cc(C)c(S(=O)(=O)Nc2cc(SCC(=O)O)c(O)c3ccccc23)cc1C`, the inhibition was 17.9%.

Turning to `COc1ccc2c(c1)O/C(=C\c1sccc1C)C2=O`, the inhibition was 66.5% (active).

On to `COc1ccc(C(=O)Cn2c(C(=O)/C=C/c3ccccc3)nc3ccccc32)cc1`, for which the inhibition is 39%.

Regarding `c1ccc2sc(Sc3ncnc4sccc34)nc2c1`, the inhibition is 44.6%.

On to `COc1ccccc1OCC(=O)NCCSCc1cccc(Cl)c1`, for which the inhibition was 61.4% (active).

As to `Oc1c(Br)cc(Br)cc1C=Nc1cccnc1`, the inhibition is 54.1% (active).

In the case of `CCOC(=O)c1nnc(-c2ccc(C)cc2)nc1Sc1ccc(Cl)cc1`, the inhibition was 29.1%.

As to `c1ccc(-c2c(-c3ccccc3)n(Cc3ccco3)c3ncnc(NCCCn4ccnc4)c23)cc1`, the inhibition was 46.7%.

With `COC(=O)c1ccccc1SC1CC(=O)N(c2ccccc2)C1=O` (configuration not stated), the inhibition is 49.2%.

Turning to `CCC(C)NC(=O)c1cc2cc3ccc(OC)cc3nc2s1` (configuration not stated), the inhibition was 56.8% (active).

With `CN(C)Cc1ccccc1COc1ccccc1`, the inhibition is 31.8%.

For `COc1ccc(-c2[nH]ncc2CN2CCC(OCc3ccccn3)CC2)c(F)c1`, the inhibition was 21.9%.

On to `COc1ccc(OCC(O)Cn2c(=N)n(Cc3ccccc3)c3ccccc32)cc1` (configuration not stated), for which the inhibition was 27.6%.

Take `COC(=O)c1ccc(Cn2cnc3c(cnn3-c3ccc(Cl)cc3)c2=O)o1`: the inhibition was 35.1%.

Take `CCCc1nn(C)c(C(=O)Nc2cccc(C)c2)c1Cl`: the inhibition is 65.5% (active).

`CCN1CCN(C(=S)Nc2ccc(Cl)c(Cl)c2)CC1`: the inhibition is 22.7%.

In the case of `Cn1nc(-c2ccc(Cl)cc2)nc2c(=O)n(C)c(=O)nc1-2`, the inhibition was 97.8% (active).

Turning to `C=CCNCCOc1ccc(C(C)(C)c2ccccc2)cc1`, the inhibition is 56.8% (active).

For the compound `Cc1cc(C)cc(OCc2nnc(SCC(=O)OC(C)C)o2)c1`, the inhibition is 61.5% (active).

As for `Cc1ccc(-c2csc(NC(=O)c3ccc(F)cc3)c2C(=O)O)cc1`, the inhibition is 93.8% (active).

Take `CC(C)(C)OC(=O)NCCCCCc1nnc(SCc2ccccc2)o1`: the inhibition was 71.4% (active).

In the case of `O=C(NCCCn1ccnc1)c1ccc(Br)o1`, the inhibition is 24.1%.

For the origin of these results see PubChem BioAssay AID488857 (Sanford-Burnham Center for Chemical Genomics, 2010).
